{
  "source": "PubChem BioAssay",
  "key": {"[1]": {"test_system": "Plasmodium falciparum Sir2 (PF13_0152, Sir2A)", "test": "Plasmodium falciparum Sir2A binding compounds – biochemical, small-molecule microarray, 635 nm fluorescence, primary screen (AID 1098);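 also: score merges spot fluorescence intensity with its signal-to-noise ratio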", "conditions": "fluorescence 635 nm, higher = more signal"}, "[2]": {"test": "probe aDKK1 binding to arrayed compounds – biochemical, biotinylated probe, 635/667 nm fluorescence, primary screen (AID 1099);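 also: score merges 667nm spot fluorescence with signal to noise across triplicate slides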", "conditions": "small-molecule microarray, higher = more signal"}, "[3]": {"test": "probe aCHRDL2 binding to arrayed compounds – biochemical, biotinylated probe, 635/667 nm fluorescence, primary screen (AID 1100)", "conditions": "small-molecule microarray, higher = more signal"}, "[4]": {"test": "change in splice reporter luminescence, either direction, cell-based, HEK293, spliceosome inhibition project, primary screen (AID 1101);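 also: HEK293 cells carrying a splicing-competent luciferase reporter gene; test concentration not given here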", "conditions": "HEK293 splicing luciferase reporter, 24 h, higher = more signal, called active from +8 up or from −8 down"}, "[5]": {"target": "Fibroblast growth factor 10 (Homo sapiens) (UniProt O15520)", "sequence (O15520 whole entry, looked up)": "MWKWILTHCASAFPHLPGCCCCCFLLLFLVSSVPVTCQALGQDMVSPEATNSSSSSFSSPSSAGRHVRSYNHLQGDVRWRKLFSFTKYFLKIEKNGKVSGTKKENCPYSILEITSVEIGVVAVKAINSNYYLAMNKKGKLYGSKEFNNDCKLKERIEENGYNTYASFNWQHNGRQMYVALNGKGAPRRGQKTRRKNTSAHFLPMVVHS", "test": "compounds binding fibroblast growth factor 10 – biochemical, small-molecule microarray, 635 nm fluorescence, primary screen (AID 1102)", "conditions": "FGF10 binding, fluorescence 635 nm, higher = more signal"}, "[6]": {"test_system": "glycogen synthase kinase-3 (GSK3A per assay name; protocol says GSK3B)", "test": "compounds binding glycogen synthase kinase-3 – biochemical, small-molecule microarray, 635 nm fluorescence, GSK3A, primary screen (AID 1103); also: the record names both GSK3A and GSK3B", "conditions": "fluorescence 635 nm, higher = more signal"}, "[7]": {"target": "Epidermal growth factor receptor (Homo sapiens) (UniProt P00533)", "sequence (P00533 whole entry, looked up)": "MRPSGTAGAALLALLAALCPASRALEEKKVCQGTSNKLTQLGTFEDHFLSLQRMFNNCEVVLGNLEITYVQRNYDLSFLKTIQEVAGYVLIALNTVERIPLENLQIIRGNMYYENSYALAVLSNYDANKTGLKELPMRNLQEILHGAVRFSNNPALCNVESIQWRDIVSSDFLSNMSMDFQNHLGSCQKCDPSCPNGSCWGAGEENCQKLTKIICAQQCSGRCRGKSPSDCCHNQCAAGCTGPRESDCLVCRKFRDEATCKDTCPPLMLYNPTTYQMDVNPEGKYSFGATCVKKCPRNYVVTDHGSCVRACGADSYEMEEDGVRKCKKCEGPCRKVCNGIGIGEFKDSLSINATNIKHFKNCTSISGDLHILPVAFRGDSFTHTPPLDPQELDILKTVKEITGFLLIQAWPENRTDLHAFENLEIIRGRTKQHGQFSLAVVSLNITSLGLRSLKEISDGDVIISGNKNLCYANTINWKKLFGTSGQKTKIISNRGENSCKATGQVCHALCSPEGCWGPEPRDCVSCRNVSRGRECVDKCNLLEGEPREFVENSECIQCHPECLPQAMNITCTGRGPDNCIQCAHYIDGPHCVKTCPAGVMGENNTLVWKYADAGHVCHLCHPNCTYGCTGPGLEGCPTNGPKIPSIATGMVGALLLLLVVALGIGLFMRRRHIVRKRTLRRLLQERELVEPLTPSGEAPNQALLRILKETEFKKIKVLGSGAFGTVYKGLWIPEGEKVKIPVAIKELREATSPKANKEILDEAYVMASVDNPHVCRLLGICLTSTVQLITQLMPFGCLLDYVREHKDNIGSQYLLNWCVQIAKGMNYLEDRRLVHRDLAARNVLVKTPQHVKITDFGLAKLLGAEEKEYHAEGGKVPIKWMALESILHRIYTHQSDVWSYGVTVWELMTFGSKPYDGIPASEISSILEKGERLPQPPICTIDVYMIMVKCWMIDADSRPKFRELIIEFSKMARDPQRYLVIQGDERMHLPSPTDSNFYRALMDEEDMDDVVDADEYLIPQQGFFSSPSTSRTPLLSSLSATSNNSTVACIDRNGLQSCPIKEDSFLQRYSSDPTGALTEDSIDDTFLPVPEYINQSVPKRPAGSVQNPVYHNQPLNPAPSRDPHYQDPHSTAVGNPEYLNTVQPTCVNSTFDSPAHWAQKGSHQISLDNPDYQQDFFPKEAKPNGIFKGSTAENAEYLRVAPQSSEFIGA", "test": "compounds binding epidermal growth factor receptor – biochemical, small-molecule microarray, 635 nm fluorescence, primary screen (AID 1104);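 also: score merges 667 nm emission intensity with spot signal to noise over triplicate slides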", "conditions": "EGFR binding, higher = more signal"}, "[8]": {"target": "Follistatin-related protein 3 (Homo sapiens) (UniProt O95633)", "sequence (O95633 whole entry, looked up)": "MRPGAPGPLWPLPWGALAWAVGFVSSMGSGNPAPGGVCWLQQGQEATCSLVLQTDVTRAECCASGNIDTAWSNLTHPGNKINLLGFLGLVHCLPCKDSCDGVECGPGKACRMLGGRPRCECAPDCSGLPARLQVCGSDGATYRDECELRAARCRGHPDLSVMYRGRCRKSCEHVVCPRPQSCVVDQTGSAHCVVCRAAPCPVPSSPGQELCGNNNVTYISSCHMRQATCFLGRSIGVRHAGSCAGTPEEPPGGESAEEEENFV", "test": "compounds binding follistatin-related protein 3 – biochemical, small-molecule microarray, 635 nm fluorescence, primary screen (AID 1105);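 also: score merges emission near 667 nm and signal to noise per printed spot across three slides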", "conditions": "FSTL3 binding, higher = more signal"}, "[9]": {"target": "Dickkopf-related protein 1 (Homo sapiens) (UniProt O94907)", "sequence (O94907 whole entry, looked up)": "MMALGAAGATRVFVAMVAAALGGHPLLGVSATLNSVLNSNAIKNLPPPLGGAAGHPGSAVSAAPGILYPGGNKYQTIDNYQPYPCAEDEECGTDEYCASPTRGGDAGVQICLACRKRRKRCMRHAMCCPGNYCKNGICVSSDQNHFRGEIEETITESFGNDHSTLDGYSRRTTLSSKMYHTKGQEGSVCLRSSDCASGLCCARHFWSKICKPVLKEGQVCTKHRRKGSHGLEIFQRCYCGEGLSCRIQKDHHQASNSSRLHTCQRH", "test": "small molecules binding DKK1 protein – biochemical, small-molecule microarray, 635 nm fluorescence scan, primary screen (AID 1106);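 also: score merges emission near 667 nm with signal to noise over three replicate slides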", "conditions": "higher = more signal"}, "[10]": {"test_system": "Inhibin beta A chain (activin A)", "test": "small molecules binding activin A – biochemical, small-molecule microarray, 635 nm fluorescence scan, primary screen (AID 1107);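 also: mouse activin A protein probed at 4.33 µg/mL on printed slides; score merges bound-protein fluorescence near 667 nm with spot signal-to-noise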", "conditions": "INHBA, higher = more signal"}, "[11]": {"test_system": "Human papillomavirus type 1a protein E7 (residues 44-93)", "test": "small molecules binding HPV E7 44-93 – biochemical, small-molecule microarray, residues 44-93, 635 nm fluorescence, primary screen (AID 1108);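 also: E7 fragment applied at 1 µg/mL in TBST for 1 h at 4 C; score combines spot fluorescence with its signal to noise ratio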", "conditions": "fluorescence 635 nm, higher = more signal"}, "[12]": {"test": "hepatitis C replication reporter changes, two-sided – Huh7 cells, luciferase reporter, HCV replication inhibitor project, primary screen (AID 1109);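 also: huh7 hepatoma cells harbouring a luciferase neomycin HCV replicon reporter; test concentration not given here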", "conditions": "Huh7 HCV replicon luciferase reporter, 48 h; higher = more signal"}, "[13]": {"target": "Left-right determination factor 2 (Homo sapiens) (UniProt O00292)", "sequence (O00292 whole entry, looked up)": "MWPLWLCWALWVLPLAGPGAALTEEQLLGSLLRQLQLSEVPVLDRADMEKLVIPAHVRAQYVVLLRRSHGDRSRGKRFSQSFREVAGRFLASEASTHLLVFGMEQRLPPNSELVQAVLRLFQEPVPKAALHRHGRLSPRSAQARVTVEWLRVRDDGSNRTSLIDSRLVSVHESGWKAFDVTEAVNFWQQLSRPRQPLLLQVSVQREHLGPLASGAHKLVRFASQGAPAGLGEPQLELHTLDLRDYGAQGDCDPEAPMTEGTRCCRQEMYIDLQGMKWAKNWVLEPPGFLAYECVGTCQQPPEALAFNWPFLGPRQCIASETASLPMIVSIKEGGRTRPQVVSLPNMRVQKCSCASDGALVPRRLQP", "test": "small molecules binding LEFTY2 protein – biochemical, small-molecule microarray, 635 nm fluorescence scan, primary screen (AID 1110)", "conditions": "higher = more signal"}, "[14]": {"target": "Calmodulin-1 (Homo sapiens) (UniProt P0DP23)", "test": "small molecules binding calmodulin-1 with EGTA – biochemical, small-molecule microarray, Cy5-labelled CALM1, profiling panel (AID 1111);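 also: labelled calmodulin applied in Tris saline Tween buffer holding calcium plus EGTA and DTT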", "conditions": "Cy5-CALM1 binding fluorescence, higher = more signal"}, "[15]": {"target": "Calmodulin-1 (Homo sapiens) (UniProt P0DP23)", "test": "small molecules binding Ca-loaded calmodulin-1 – biochemical, small-molecule microarray, Cy5-labelled CALM1, plus calcium, artefact control for SMM control-protein annotation, profiling panel (AID 1112);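 also: score merges spot fluorescence with signal to noise from triplicate slides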", "conditions": "Cy5-CALM1 binding fluorescence, higher = more signal"}, "[16]": {"test": "probe aWnt5a binding to arrayed compounds – biochemical, biotinylated probe, 635/667 nm fluorescence, primary screen (AID 1113);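 also: score merges 667 nm fluorescence intensity with signal-to-noise per printed feature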", "conditions": "small-molecule microarray, higher = more signal"}, "[17]": {"test": "probe aShh binding to arrayed compounds – biochemical, biotinylated probe, 635/667 nm fluorescence, primary screen (AID 1114);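 also: probe is biotin-labelled aShh protein from a stem cell growth factor screen; measures binding of labelled protein to compounds printed on the slide; score merges feature fluorescence at 667 nm with signal-to-noise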", "conditions": "small-molecule microarray, higher = more signal"}, "[18]": {"test": "probe aNog binding to arrayed compounds – biochemical, biotinylated probe, 635/667 nm fluorescence, primary screen (AID 1115);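 also: probe is biotinylated aNog protein used at 0.15 µg/mL for 1 h at 4 C; z-score combines 667 nm fluorescence of each spot with its signal to noise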", "conditions": "small-molecule microarray, higher = more signal"}, "[19]": {"target": "Torsin-1A-interacting protein 1 (Homo sapiens) (UniProt Q5JTV8)", "sequence (Q5JTV8 whole entry, looked up)": "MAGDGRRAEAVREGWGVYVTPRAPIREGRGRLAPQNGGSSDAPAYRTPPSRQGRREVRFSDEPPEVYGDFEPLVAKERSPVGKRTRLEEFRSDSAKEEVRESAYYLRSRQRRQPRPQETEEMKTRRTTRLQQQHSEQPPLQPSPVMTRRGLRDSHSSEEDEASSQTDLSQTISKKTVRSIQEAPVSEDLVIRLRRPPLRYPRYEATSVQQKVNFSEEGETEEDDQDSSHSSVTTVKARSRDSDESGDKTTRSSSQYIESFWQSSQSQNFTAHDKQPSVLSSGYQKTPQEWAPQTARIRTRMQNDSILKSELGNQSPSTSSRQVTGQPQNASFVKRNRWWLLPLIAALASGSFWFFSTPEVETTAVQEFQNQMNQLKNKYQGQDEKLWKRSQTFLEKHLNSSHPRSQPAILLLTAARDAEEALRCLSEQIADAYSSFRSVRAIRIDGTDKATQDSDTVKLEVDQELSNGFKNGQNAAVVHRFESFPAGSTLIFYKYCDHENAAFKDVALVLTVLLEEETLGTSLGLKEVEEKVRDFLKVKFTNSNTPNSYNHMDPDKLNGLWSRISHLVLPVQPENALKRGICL", "test": "compound microarray binding of lysate hLAP1 – cell lysate, small-molecule microarray, COS7 lysate, 635/667 nm fluorescence, primary screen (AID 1116)", "conditions": "635 nm fluorescence, higher = more signal"}, "[20]": {"target": "Alpha-bungarotoxin (Bungarus multicinctus) (UniProt P60615)", "sequence (P60615 whole entry, looked up)": "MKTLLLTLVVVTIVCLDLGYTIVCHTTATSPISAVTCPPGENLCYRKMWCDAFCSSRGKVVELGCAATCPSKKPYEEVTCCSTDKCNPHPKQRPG", "test": "compounds binding labelled alpha-BTX control protein – biochemical, small-molecule microarray, Alexa647 label, 635/667 nm fluorescence, artefact control for SMM control protein annotation, profiling panel (AID 1117)", "conditions": "alpha-BTX-A647 binding fluorescence, higher = more signal"}},
  "note": "Active and inactive are the calls of the source.",
  "data": [
    {"compound": "C=C(COC)/C(=C/C[C@H](OC(C)=O)c1ccc(CO)o1)c1cnc2ccccc2c1", "values": [
      {"measurement": "composite z-score", "setting": "[1]", "value": 1.05},
      {"measurement": "composite z-score", "setting": "[2]", "value": 0.0967},
      {"measurement": "composite z-score", "setting": "[3]", "value": 0.131},
      {"measurement": "z-score", "setting": "[4]", "value": "-1.03 (inactive)"},
      {"measurement": "composite z-score", "setting": "[5]", "value": 0.979},
      {"measurement": "composite z-score", "setting": "[6]", "value": 1.29},
      {"measurement": "composite z-score", "setting": "[7]", "value": 0.477},
      {"measurement": "composite z-score", "setting": "[8]", "value": 1.48},
      {"measurement": "composite z-score", "setting": "[9]", "value": 0.639},
      {"measurement": "composite z-score", "setting": "[10]", "value": 1.61},
      {"measurement": "composite z-score", "setting": "[11]", "value": 0.729},
      {"measurement": "z-score", "setting": "[12]", "value": -1.18},
      {"measurement": "composite z-score", "setting": "[13]", "value": 0.149},
      {"measurement": "composite z-score", "setting": "[14]", "value": 0.143},
      {"measurement": "composite z-score", "setting": "[15]", "value": -0.387},
      {"measurement": "composite z-score", "setting": "[16]", "value": -0.0445},
      {"measurement": "composite z-score", "setting": "[17]", "value": 0.0893},
      {"measurement": "composite z-score", "setting": "[18]", "value": 0.186},
      {"measurement": "composite z-score", "setting": "[19]", "value": 0.845},
      {"measurement": "composite z-score", "setting": "[20]", "value": 2.83}
    ]},
    {"compound": "O=C1c2ccccc2C(=O)c2cc([C@H]3Oc4ccccc4S(=O)(=O)N4CCC[C@@H]34)ccc21", "values": [
      {"measurement": "composite z-score", "setting": "[1]", "value": -1.12},
      {"measurement": "composite z-score", "setting": "[2]", "value": -0.108},
      {"measurement": "composite z-score", "setting": "[3]", "value": 0.461},
      {"measurement": "z-score", "setting": "[4]", "value": "-0.833 (inactive)"},
      {"measurement": "composite z-score", "setting": "[5]", "value": -0.439},
      {"measurement": "composite z-score", "setting": "[6]", "value": -0.896},
      {"measurement": "composite z-score", "setting": "[7]", "value": -0.727},
      {"measurement": "composite z-score", "setting": "[8]", "value": -1.02},
      {"measurement": "composite z-score", "setting": "[9]", "value": 0.11},
      {"measurement": "composite z-score", "setting": "[10]", "value": 1.09},
      {"measurement": "composite z-score", "setting": "[11]", "value": -1.1},
      {"measurement": "z-score", "setting": "[12]", "value": -2},
      {"measurement": "composite z-score", "setting": "[13]", "value": -0.148},
      {"measurement": "composite z-score", "setting": "[14]", "value": -0.94},
      {"measurement": "composite z-score", "setting": "[15]", "value": 0.812},
      {"measurement": "composite z-score", "setting": "[16]", "value": -0.16},
      {"measurement": "composite z-score", "setting": "[17]", "value": -0.214},
      {"measurement": "composite z-score", "setting": "[18]", "value": 0.0431},
      {"measurement": "composite z-score", "setting": "[19]", "value": -0.749},
      {"measurement": "composite z-score", "setting": "[20]", "value": -0.744}
    ]},
    {"compound": "CC(=O)OC(C/C=C\\B1OC(C)(C)C(C)(C)O1)c1ccccc1", "note": "(stereo not given)", "values": [
      {"measurement": "composite z-score", "setting": "[1]", "value": -0.552},
      {"measurement": "composite z-score", "setting": "[2]", "value": -0.264},
      {"measurement": "composite z-score", "setting": "[3]", "value": 0.281},
      {"measurement": "z-score", "setting": "[4]", "value": "-2.42 (inactive)"},
      {"measurement": "composite z-score", "setting": "[5]", "value": -0.704},
      {"measurement": "composite z-score", "setting": "[6]", "value": -0.138},
      {"measurement": "composite z-score", "setting": "[7]", "value": 0.247},
      {"measurement": "composite z-score", "setting": "[8]", "value": 0.173},
      {"measurement": "composite z-score", "setting": "[9]", "value": 0.0618},
      {"measurement": "composite z-score", "setting": "[10]", "value": 1.38},
      {"measurement": "composite z-score", "setting": "[11]", "value": -0.328},
      {"measurement": "z-score", "setting": "[12]", "value": 0.386},
      {"measurement": "composite z-score", "setting": "[13]", "value": 0.149},
      {"measurement": "composite z-score", "setting": "[14]", "value": -1.33},
      {"measurement": "composite z-score", "setting": "[15]", "value": -0.664},
      {"measurement": "composite z-score", "setting": "[16]", "value": -0.152},
      {"measurement": "composite z-score", "setting": "[17]", "value": -0.0813},
      {"measurement": "composite z-score", "setting": "[18]", "value": -0.405},
      {"measurement": "composite z-score", "setting": "[19]", "value": -0.0001},
      {"measurement": "composite z-score", "setting": "[20]", "value": -0.236}
    ]},
    {"compound": "CO[C@H]1O[C@H](CO)[C@@H](OC(=O)CCc2ccccc2)[C@@H]2OC(=O)[C@H](Cc3ccccc3)C/C=C/C[C@@H](Cc3ccccc3)C(=O)O[C@@H]12", "values": [
      {"measurement": "composite z-score", "setting": "[1]", "value": 0.489},
      {"measurement": "composite z-score", "setting": "[2]", "value": -0.332},
      {"measurement": "composite z-score", "setting": "[3]", "value": 0.268},
      {"measurement": "z-score", "setting": "[4]", "value": "-0.87 (inactive)"},
      {"measurement": "composite z-score", "setting": "[5]", "value": -0.135},
      {"measurement": "composite z-score", "setting": "[6]", "value": -1.24},
      {"measurement": "composite z-score", "setting": "[7]", "value": -0.938},
      {"measurement": "composite z-score", "setting": "[8]", "value": -0.861},
      {"measurement": "composite z-score", "setting": "[9]", "value": -0.844},
      {"measurement": "composite z-score", "setting": "[10]", "value": 1.17},
      {"measurement": "composite z-score", "setting": "[11]", "value": -0.673},
      {"measurement": "z-score", "setting": "[12]", "value": -1.31},
      {"measurement": "composite z-score", "setting": "[13]", "value": -0.0637},
      {"measurement": "composite z-score", "setting": "[14]", "value": -0.879},
      {"measurement": "composite z-score", "setting": "[15]", "value": -0.123},
      {"measurement": "composite z-score", "setting": "[16]", "value": -0.106},
      {"measurement": "composite z-score", "setting": "[17]", "value": -0.471},
      {"measurement": "composite z-score", "setting": "[18]", "value": 0.248},
      {"measurement": "composite z-score", "setting": "[19]", "value": 0.108},
      {"measurement": "composite z-score", "setting": "[20]", "value": -0.75}
    ]}
  ]
}
